Experiments:
Test in all cases: log2 ratio of Biotin-Ahx-Ub-VS probe labelling (fragment/DMSO); higher = less target engagement (more negative = stronger competition), active = hit call of the paper (q ≤ 0.05, log2 ratio ≤ -1)
Conditions in all cases: compound concentration: 200 uM; treatment time: 3 h
OTUD6B = target: T1, OTUD6B (UniProt Q8N6M0)
T1 sequence (whole entry): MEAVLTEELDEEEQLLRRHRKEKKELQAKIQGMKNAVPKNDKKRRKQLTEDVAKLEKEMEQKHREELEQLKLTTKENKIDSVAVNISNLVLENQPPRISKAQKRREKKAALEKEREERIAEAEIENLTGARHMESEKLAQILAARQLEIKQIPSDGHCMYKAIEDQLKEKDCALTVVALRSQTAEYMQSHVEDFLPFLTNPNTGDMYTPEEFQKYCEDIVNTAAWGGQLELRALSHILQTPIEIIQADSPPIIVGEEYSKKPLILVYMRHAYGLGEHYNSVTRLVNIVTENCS
Summary of the method: (§1)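 Lysate from HEK293T cells, 495 µg per sample in Tris/CHAPS/IGEPAL buffer with protease inhibitors, was treated for 3 h in triplicate with fragment at 200 µM or vehicle. Biotin-Ahx-Ub-VS was next added at 0.5 µM final for 1 h. The labelled DUBs were enriched with NeutrAvidin, digested with LysC and trypsin, and run by diaPASEF LC-MS/MS, with values given as average log2 fragment/vehicle ratios by unpaired t-test on global-median-normalised Spectronaut quantities of proteins with ≥2 unique peptides.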

OTUD7B = target: T2, OTUD7B (UniProt Q6GQQ9)
T2 sequence (whole entry): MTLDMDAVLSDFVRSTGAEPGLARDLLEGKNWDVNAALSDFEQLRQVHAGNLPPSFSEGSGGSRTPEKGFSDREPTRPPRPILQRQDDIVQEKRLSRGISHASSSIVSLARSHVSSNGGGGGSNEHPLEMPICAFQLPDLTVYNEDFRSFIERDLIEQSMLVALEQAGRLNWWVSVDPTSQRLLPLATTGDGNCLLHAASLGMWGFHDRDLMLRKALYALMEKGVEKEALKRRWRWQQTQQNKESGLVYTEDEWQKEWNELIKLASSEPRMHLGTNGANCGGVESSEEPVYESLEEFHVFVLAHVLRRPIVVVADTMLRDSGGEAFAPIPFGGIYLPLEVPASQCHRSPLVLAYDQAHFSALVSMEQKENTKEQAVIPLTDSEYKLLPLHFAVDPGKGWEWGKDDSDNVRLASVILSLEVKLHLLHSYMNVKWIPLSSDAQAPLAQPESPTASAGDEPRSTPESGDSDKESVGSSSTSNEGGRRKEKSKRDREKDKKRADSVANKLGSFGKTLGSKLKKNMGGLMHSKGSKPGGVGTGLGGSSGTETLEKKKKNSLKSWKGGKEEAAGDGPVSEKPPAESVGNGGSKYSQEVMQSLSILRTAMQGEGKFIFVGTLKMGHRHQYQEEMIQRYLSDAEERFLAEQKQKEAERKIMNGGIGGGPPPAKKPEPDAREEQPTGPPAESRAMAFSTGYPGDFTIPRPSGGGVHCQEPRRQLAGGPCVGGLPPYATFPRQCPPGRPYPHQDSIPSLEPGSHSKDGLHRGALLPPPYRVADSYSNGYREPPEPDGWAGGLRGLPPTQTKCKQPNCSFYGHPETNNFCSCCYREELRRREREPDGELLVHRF
Summary of the method: as §1

PRPF8 = PRPF8 (UniProt Q6P2Q9)
Summary of the method: as §1

PSMD7 = target: T3, PSMD7 (UniProt P51665)
T3 sequence (whole entry): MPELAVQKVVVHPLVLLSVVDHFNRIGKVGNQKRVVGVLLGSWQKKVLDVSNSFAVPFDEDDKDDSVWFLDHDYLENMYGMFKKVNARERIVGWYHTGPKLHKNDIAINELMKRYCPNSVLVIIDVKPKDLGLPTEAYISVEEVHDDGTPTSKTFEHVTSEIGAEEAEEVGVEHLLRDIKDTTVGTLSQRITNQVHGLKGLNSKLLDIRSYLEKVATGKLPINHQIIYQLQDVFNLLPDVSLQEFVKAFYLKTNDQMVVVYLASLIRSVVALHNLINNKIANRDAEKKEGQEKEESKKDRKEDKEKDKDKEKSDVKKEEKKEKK
Summary of the method: as §1

UCHL1 = UCHL1 (UniProt P09936)
Summary of the method: as §1

UCHL3 = target: T4, UCHL3 (UniProt P15374)
T4 sequence (whole entry): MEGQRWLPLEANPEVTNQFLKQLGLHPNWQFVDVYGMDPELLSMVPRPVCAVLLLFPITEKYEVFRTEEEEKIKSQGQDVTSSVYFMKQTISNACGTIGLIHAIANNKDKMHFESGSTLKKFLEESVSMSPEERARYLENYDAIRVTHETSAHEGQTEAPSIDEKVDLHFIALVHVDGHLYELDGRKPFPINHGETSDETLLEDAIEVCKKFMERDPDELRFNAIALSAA
Summary of the method: as §1

UCHL5 = target: T5, UCHL5 (UniProt Q9Y5K5)
T5 sequence (whole entry): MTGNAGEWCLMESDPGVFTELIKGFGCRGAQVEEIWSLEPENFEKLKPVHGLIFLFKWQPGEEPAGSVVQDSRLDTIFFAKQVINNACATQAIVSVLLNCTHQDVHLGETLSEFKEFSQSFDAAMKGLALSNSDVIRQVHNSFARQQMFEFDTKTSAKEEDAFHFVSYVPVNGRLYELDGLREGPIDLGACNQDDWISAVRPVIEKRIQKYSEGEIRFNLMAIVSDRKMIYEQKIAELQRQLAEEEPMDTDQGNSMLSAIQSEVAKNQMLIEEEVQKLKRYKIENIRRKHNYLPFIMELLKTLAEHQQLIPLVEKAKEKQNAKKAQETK
Summary of the method: as §1

USP10 = USP10 (UniProt Q14694)
Summary of the method: as §1

USP15 = target: T6, USP15 (UniProt Q9Y4E8)
T6 sequence (whole entry): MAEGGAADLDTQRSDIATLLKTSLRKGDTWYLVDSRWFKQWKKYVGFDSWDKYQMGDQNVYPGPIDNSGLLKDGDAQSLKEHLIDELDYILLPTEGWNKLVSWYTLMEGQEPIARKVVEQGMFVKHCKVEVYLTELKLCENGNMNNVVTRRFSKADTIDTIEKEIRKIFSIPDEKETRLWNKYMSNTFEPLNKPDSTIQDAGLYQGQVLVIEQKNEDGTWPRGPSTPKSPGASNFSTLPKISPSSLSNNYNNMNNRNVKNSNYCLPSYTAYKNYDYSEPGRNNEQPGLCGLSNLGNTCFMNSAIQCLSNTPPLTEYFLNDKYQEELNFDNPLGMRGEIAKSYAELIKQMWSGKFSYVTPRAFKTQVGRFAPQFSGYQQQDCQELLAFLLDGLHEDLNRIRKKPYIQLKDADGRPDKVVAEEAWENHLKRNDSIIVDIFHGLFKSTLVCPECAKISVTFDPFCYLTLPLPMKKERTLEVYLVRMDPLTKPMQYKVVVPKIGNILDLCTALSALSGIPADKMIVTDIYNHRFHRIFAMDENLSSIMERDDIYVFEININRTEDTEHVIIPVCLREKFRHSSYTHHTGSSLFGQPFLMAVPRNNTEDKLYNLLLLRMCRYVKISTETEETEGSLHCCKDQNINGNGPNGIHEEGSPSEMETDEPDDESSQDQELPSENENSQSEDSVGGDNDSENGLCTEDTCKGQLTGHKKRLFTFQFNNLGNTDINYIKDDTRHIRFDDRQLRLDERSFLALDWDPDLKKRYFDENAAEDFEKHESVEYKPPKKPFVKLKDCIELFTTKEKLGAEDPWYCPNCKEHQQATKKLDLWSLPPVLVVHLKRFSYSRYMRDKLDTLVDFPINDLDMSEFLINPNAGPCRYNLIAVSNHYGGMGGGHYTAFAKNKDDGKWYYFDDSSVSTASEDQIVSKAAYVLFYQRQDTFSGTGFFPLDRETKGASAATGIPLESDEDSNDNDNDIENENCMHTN
Summary of the method: as §1

USP16 = USP16 (UniProt Q9Y5T5)
Summary of the method: as §1

Measured: log2 ratio of Biotin-Ahx-Ub-VS probe labelling

Sequence of USP16 (Q9Y5T5 whole entry, looked up): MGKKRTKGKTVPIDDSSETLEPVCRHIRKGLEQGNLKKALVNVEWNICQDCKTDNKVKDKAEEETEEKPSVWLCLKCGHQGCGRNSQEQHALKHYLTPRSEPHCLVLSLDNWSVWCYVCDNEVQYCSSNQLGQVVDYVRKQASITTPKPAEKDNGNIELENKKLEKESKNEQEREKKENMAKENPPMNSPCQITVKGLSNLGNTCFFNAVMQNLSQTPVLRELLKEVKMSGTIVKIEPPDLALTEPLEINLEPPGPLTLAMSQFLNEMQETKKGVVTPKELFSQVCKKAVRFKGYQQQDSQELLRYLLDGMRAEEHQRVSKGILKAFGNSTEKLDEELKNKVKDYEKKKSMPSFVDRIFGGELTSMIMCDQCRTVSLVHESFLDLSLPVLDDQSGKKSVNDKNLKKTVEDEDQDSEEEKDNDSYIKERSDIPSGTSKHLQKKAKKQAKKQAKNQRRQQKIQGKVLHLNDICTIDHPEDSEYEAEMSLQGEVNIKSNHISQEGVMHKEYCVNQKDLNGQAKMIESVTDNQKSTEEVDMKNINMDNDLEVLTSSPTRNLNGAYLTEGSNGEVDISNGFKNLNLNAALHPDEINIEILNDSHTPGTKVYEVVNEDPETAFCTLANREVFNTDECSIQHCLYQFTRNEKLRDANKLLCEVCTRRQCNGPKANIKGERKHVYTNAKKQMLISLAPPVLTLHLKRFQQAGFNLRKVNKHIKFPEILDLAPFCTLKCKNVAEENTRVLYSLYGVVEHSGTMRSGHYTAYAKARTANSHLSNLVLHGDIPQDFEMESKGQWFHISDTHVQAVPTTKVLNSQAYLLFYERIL
Sequence of UCHL1 (P09936 whole entry, looked up): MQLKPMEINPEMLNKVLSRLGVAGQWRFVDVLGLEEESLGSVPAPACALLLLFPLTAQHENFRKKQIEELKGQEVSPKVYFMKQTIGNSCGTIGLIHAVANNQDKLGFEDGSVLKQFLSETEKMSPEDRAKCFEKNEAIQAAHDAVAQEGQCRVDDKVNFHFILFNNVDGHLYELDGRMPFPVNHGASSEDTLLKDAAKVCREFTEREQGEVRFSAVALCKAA
Sequence of USP10 (Q14694 whole entry): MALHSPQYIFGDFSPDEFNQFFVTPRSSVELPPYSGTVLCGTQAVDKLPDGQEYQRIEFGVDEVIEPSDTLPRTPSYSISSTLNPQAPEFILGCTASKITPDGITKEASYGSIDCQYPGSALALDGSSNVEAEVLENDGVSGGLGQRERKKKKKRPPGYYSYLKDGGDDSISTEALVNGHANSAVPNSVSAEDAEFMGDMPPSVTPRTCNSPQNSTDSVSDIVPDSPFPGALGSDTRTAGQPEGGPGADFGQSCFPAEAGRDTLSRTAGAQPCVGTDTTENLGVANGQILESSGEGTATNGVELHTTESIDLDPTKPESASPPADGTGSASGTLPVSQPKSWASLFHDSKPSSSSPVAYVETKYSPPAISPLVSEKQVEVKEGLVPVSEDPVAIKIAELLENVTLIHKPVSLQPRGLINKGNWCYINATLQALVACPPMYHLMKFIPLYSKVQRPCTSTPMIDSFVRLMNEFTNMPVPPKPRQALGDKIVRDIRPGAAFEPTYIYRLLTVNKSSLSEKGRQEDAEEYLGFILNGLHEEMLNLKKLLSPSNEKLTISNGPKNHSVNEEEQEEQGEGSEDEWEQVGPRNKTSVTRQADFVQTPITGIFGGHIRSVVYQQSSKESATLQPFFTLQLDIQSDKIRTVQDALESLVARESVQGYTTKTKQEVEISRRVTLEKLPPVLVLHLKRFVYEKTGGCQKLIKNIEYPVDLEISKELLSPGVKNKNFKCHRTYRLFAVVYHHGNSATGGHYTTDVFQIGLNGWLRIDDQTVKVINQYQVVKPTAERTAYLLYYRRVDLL

CN(C)C(=O)c1ccc(CNC(=O)CCl)cc1
inactive: OTUD6B -0.0231 | OTUD7B -0.351 | PRPF8 -0.0967 | PSMD7 -0.0924 | UCHL3 0.248 | UCHL5 -0.118 | USP10 -0.0496 | USP15 0.0414 | USP16 0.0806
active: UCHL1 -1.23
